These results are taken from PubChem BioAssay (Tox21).

Experiment [1] is described as follows: qHTS assay to test for compound auto fluorescence at 590 nm (red) in HepG2 cells (AID 720674). The method in brief:
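Rose Bengal sodium served as the red fluorophore standard. HepG2 monolayers (overnight attachment, MEM with 10% FBS) were exposed to test compounds for 1 hr at 37 C and read at Ex 540/Em 590 nm.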
(In general: Quantitative high-throughput screening tests each substance at several concentrations.)

Experiment [2] in a line: qHTS assay to test for compound auto fluorescence at 460 nm (blue) in HEK293 cells (AID 720678). The method in brief: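 Measured: blue fluorescence (Ex 405/Em 460 nm) of compound-treated HEK293 cells, incubated overnight at 37C with 5% CO2 and scaled to triamterene equivalents.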
Experiment [3] can be described thus: qHTS assay to test for compound auto fluorescence at 535 nm (green) in HEK293 cells (AID 720680).
The nature of experiment [4]: qHTS assay to test for compound auto fluorescence at 590 nm (red) in HEK293 cell free culture (AID 720683). In short, it runs like this:
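Tox21 10K library compounds were pinned into cell-free DMEM with 10% FBS and fluorescence was read at excitation 540 nm. Activity is expressed as Rose Bengal sodium equivalency.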

Experiment [5] concerns the target Glucocorticoid receptor (Homo sapiens) (UniProt P04150). The experiment in a line: qHTS assay to identify small molecule agonists of the glucocorticoid receptor (GR) signaling pathway (AID 720691; active = well fitted activation curve with a large enough effect in the signal ratio in the repeat runs, not every such curve was filed as active; inconclusive = weak or mixed curves, or effect the other way; inactive = no such curve, though single readings can be large or run the other way; the % refers to the signal ratio). In short, it runs like this:
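GR-bla HeLa cells carrying a GRE-driven beta-lactamase reporter, exposed to compounds for 18 h at 37 C. Reporter activation read as fluorescence after 2 h with LiveBLAzer B/G FRET substrate at room temperature.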

A short description of experiment [6]: qHTS assay to identify small molecule antagonists of the glucocorticoid receptor (GR) signaling pathway - cell viability counter screen (AID 720693). Also: nearly all actives have a fitted effect of over 55% in size.
The nature of experiment [7]: qHTS assay for identifying genotoxic compounds that show differential cytotoxicity against isogenic chicken DT40 cell lines with known DNA damage response pathways - wild type cell line (AID 743012). Also: nearly all actives have a fitted effect of over 60% in size. Also: potency is read from the fitted curve at half-maximal effect. The method in brief:
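Wild-type DT40 cells (300/well) exposed to compounds for 40 hours at 37 C/5% CO2. Viability read by CellTiter-Glo luminescence after 30 min at room temperature.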

Experiment [8] can be described thus: qHTS assay for identifying genotoxic compounds that show differential cytotoxicity against isogenic chicken DT40 cell lines with known DNA damage response pathways - Rev3 mutant cell line (AID 743014). Also: nearly all actives have a fitted effect of over 55% in size. Also: potency is read from the fitted curve at half-maximal effect.
A short description of experiment [9]: qHTS assay for identifying genotoxic compounds that show differential cytotoxicity against isogenic chicken DT40 cell lines with known DNA damage response pathways - Rad54/Ku70 mutant cell line (AID 743015). Also: nearly all actives have a fitted effect of over 60% in size. Also: potency is read from the fitted curve at half-maximal effect.
The nature of experiment [10]: qHTS assay to identify small molecule antagonists of the thyroid receptor (TR) signaling pathway - cell viability counter screen (AID 743064). Also: nearly all actives have a fitted effect of over 50% in size. Also: potency is read from the fitted curve at half-maximal effect. The method in brief:
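GH3.TRE-Luc cells, 4 h pre-plating; cpd + T3 1 nM final; 37 °C 23.5 h; CellTiter-Fluor 30 min; fluorescence read.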

Experiment [11] is described as follows: qHTS assay to identify small molecule antagonists of the thyroid receptor (TR) signaling pathway (AID 743065). Also: nearly all actives have a fitted effect of over 55% in size. Also: potency is read from the fitted curve at half-maximal effect. The method in brief:
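GH3.TRE-Luc rat pituitary cells carrying two TR response elements driving luciferase were plated for 4 h, given compound plus 1 nM T3 (final), and incubated 23.5 h at 37 C. ONE-Glo luminescence measured reporter inhibition; CellTiter-Fluor fluorescence tracked cytotoxicity.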

The test system of experiment [12] is thyroid hormone receptor (rat, GH3 cells). Description: qHTS assay to identify small molecule agonists of the thyroid receptor (TR) signaling pathway (AID 743066; calls by dose curve).
Experiment [13] is described as follows: qHTS assay to identify small molecule that activate the aryl hydrocarbon receptor (AhR) signaling pathway - cell viability counter screen (AID 743086).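 Also: HepG2 liver cells carrying the AhR DRE luciferase reporter; series mostly up to about 70 µM; nearly all actives have a fitted effect of over 45% in size.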 The method in brief: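 HepG2-AhR-luc (HG2L7.5c1) cells, 4000/well, were preincubated 5 h at 37C, exposed to compound in qHTS format for 24 hr at 37C, then given CellTiter-Fluor for 30 min; viability was read as fluorescence in the reporter wells.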

Experiment [14] deals with Peroxisome proliferator-activated receptor gamma (Homo sapiens) (UniProt P37231). Description: qHTS assay to identify small molecule agonists of the peroxisome proliferator-activated receptor gamma (PPARg) signaling pathway (AID 743094; active = well fitted activation curve with a large enough effect in the signal ratio in the repeat runs, not every such curve was filed as active; inconclusive = weak or mixed curves, or effect the other way; inactive = no such curve, though single readings can be large or run the other way; the % refers to the signal ratio). In short, it runs like this: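 GeneBLAzer PPARg UAS-bla HEK293H cells were plated, rested 5 h, then exposed to compounds for 17 h at 37C. Beta-lactamase activity was read by LiveBLAzer B/G FRET substrate fluorescence after 1 h at room temperature.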

The target in experiment [15] is Nuclear receptor subfamily 1 group I member 2 (Homo sapiens) (UniProt O75469). The experiment in a line: Human pregnane X receptor (PXR) activation by small molecules, qHTS assay (AID 1346985). Also: nearly all actives have a fitted effect of over 40% in size. Also: potency is read from the fitted curve at half-maximal effect. The method in brief:
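DPX-2 cells (HepG2 co-transfected with a PXR response element and a CYP3A4-promoter luciferase construct) were seeded at 2,000 per well, rested 5 hr at 37C, then exposed to DMSO-dissolved compounds for 24 hr. Activation was read as luciferase luminescence.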

A short description of experiment [16]: qHTS assay for small molecules that induce genotoxicity in human embryonic kidney cells expressing luciferase-tagged ATAD5 - cell viability (AID 651634; calls by dose curve; also: nearly all actives have a fitted effect of over 25% in size). In short, it runs like this: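 HEK293T cells carrying luciferase-tagged ATAD5, 2,000 cells/well, exposed to compound for 15.5 hr at 37C. Viability read as live-cell protease activity by CellTiter-Fluor fluorescence after 30 min at 37C.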

A short description of experiment [17]: qHTS assay for small molecule disruptors of the mitochondrial membrane potential (AID 720635). Also: potency is read from the fitted curve at half-maximal effect. The method in brief: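 HepG2 cells (2,000/well) attached overnight at 37C, then took compound for 1 hr at 37C, 5% CO2. Mito-MPS dye was added for 30 min; fluorescence was read at 490/535 nm (monomers) and 540/590 nm (aggregates).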
The target of experiment [18] is Estrogen receptor (Homo sapiens) (UniProt P03372). Description: qHTS assay to identify small molecule agonists of the estrogen receptor alpha (ER-alpha) signaling pathway (AID 743075; calls by dose curve;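 also: HEK293 GripTite cells with ER-alpha and UAS-driven beta-lactamase reporter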; also: potency is read from the fitted curve at half-maximal effect).
The nature of experiment [19]: qHTS assay to identify small molecule antagonists of the estrogen receptor alpha (ER-alpha) signaling pathway using the BG1 cell line (AID 743080; calls by dose curve;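 also: BG1 cells stimulated with 17beta-estradiol alongside compound; series mostly up to about 70 µM; nearly all actives have a fitted effect of over 25% in size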). In short, it runs like this:
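Quantitative HTS on the Tox21 10K library: BG1 cells with endogenous ER-alpha and ERE-luciferase reporter, 17beta-estradiol stimulation, 21.5 h compound exposure, luminescence endpoint with parallel fluorescence cytotoxicity counter-read.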

Experiment [20] is described as follows: qHTS assay for small molecule agonists of the p53 signaling pathway (AID 651631; calls by dose curve; also: nearly all actives have a fitted effect of over 15% in size). The method in brief: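 p53RE-bla HCT-116 cells; compounds 16 h, 37 °C; LiveBLAzer B/G FRET substrate 2 h RT; fluorescence intensity read-out, qHTS format.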

Calls of active or inactive are those of the source. Unless noted, calls follow the shape of the dose curve; as a rule, active = well fitted curve in the direction sought with a large enough effect in the repeat runs; inconclusive = weak or mixed curves; inactive = no such curve, though single readings can be large; an effect the other way counts as inactive or inconclusive.

Estrogen receptor (Homo sapiens), sequence (P03372 whole entry, looked up): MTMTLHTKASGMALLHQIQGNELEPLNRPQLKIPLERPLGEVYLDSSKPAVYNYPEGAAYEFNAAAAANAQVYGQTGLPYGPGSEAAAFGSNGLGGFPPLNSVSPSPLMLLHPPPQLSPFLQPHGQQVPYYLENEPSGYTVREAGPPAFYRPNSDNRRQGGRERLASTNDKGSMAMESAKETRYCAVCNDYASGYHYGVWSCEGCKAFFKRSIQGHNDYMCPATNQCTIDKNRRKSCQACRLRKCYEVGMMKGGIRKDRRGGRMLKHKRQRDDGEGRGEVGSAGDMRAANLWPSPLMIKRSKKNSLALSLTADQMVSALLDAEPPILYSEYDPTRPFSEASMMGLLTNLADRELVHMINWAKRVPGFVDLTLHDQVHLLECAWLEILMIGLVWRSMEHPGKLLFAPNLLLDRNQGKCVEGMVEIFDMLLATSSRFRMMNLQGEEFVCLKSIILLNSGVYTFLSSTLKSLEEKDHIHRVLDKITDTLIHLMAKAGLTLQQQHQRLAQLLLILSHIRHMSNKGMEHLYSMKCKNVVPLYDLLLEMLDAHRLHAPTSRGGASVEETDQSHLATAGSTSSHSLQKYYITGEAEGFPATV
Peroxisome proliferator-activated receptor gamma (Homo sapiens), sequence (P37231 whole entry, looked up): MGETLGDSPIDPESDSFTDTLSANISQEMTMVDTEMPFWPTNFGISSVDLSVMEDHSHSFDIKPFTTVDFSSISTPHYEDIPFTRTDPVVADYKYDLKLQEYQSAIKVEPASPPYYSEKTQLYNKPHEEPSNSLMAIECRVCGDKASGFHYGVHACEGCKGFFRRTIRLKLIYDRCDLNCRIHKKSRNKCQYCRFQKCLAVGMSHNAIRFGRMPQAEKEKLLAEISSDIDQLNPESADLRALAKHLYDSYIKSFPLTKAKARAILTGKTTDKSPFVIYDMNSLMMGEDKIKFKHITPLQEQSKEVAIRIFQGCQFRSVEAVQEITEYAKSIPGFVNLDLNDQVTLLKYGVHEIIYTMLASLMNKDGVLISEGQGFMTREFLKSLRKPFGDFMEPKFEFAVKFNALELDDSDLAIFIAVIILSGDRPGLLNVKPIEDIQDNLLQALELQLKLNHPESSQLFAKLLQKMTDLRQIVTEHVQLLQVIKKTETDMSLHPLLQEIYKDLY
Glucocorticoid receptor (Homo sapiens), sequence (P04150 whole entry, looked up): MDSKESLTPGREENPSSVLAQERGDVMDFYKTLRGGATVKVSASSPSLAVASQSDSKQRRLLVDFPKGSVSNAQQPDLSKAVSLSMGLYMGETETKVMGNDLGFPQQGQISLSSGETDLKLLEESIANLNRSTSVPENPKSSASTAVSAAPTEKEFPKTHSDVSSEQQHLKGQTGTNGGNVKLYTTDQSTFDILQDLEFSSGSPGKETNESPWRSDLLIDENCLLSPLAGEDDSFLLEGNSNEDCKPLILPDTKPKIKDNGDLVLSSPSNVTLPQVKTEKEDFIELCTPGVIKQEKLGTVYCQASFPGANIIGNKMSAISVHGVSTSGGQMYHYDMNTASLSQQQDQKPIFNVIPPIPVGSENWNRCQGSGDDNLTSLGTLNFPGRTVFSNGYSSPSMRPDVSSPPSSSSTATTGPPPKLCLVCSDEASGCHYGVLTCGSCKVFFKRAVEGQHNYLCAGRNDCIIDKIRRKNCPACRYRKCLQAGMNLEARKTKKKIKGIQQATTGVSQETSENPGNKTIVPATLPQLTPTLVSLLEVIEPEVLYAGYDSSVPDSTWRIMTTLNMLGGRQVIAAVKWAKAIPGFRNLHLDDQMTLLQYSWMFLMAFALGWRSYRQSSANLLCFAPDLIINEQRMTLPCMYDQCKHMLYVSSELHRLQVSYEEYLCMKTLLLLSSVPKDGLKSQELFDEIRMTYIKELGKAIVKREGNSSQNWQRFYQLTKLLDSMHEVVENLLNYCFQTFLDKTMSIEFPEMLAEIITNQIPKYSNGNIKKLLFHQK

Regarding `C/C(=C\c1csc(C)n1)[C@@H]1C[C@@H]2O[C@]2(C)CCC[C@H](C)[C@H](O)[C@@H](C)C(=O)C(C)(C)[C@@H](O)CC(=O)O1`, the compound was called inactive in experiment [1] and in [4]. Moreover, the Potency entry in experiment [2], in experiment [3], in [5], in experiment [6], in experiment [12] and in [13] was “inactive” each time. In addition, the Potency entry in [14] is “inactive”. For the same compound, the Potency in experiment [7] was 0.0019 µM (active); in [8], 0.0024 µM (active); in [9], 0.0038 µM (active); in experiment [10] it was 0.0038 µM (active); in experiment [11] it was 0.0106 µM (active); in experiment [15], 7.94 µM (active).
Regarding `C[N+]1(C)[C@@H]2CC[C@H]1CC(OC(=O)c1c[nH]c3ccccc13)C2` (stereo partly drawn), the Potency result in experiment [16], in experiment [17], in [2], in experiment [5], in experiment [6] and in experiment [7] was “inactive” in each case. Further, the Potency entry in [9], in experiment [10], in [11], in [12], in experiment [18] and in experiment [19] was “inactive” each time. For the same compound, the Potency entry in experiment [13], in [14] and in experiment [15] was “inactive” each time. The outcome in experiment [4] was inactive.
Turning to `CC1(C)[C@H](C=C(Cl)Cl)[C@H]1C(=O)OCc1c(F)c(F)cc(F)c1F`, the Potency entry in [16], in experiment [3], in [5], in experiment [6], in [7] and in [9] was “inactive” in each case. For the same compound, the Potency result in [11], in experiment [12], in [18], in experiment [19], in experiment [13] and in [15] was “inactive” each time. For the same compound, the Potency in experiment [17] was 22.1 µM (active). Further, the compound was classed as inactive in experiment [1] and in experiment [4].
As to `CCCCCCC(=O)O[C@H]1CC[C@H]2[C@@H]3CC[C@H]4CC(=O)C=C(C)[C@]4(C)[C@H]3CC[C@]12C`, the call in experiment [1] and in [4] was inactive. In addition, the Potency result in [5], in experiment [6], in experiment [8], in experiment [9], in experiment [10] and in [11] was “inactive” throughout. For the same compound, the Potency result in experiment [12], in [19], in experiment [13], in experiment [14] and in experiment [15] was “inactive” in each case. Besides, the Potency in [18] was 6.74 µM [inconclusive] (active).
For the compound `CCCC(C)C1(CC)C(=O)NC(=O)NC1=O` (stereo not drawn), the Potency entry in experiment [16], in experiment [3], in experiment [6], in experiment [7], in [8] and in experiment [9] was “inactive” throughout. In addition, the Potency result in [10], in experiment [11], in experiment [12], in [18], in experiment [19] and in experiment [13] was “inactive” each time. In addition, the Potency result in [14] and in experiment [15] was “inactive” in each case. Further, the result in experiment [1] and in experiment [4] was inactive.
As to `C[C@]12CC[C@H]3[C@@H](CCC4=C(Cl)C(=O)CC[C@@]43C)[C@@H]1CC[C@@H]2O`, the Potency result in experiment [20], in experiment [16], in experiment [2], in [3], in [6] and in experiment [10] was “inactive” each time. Besides, the Potency entry in experiment [12], in experiment [13] and in experiment [14] was “inactive” each time. Moreover, the call in experiment [1] and in [4] was inactive. The Potency in [7] is 16.8 µM (active); in [8], 9.44 µM (active); in experiment [9], 23.7 µM (active); in experiment [11], 13.3 µM (active); in experiment [18] it was 2.68 µM [inconclusive] (active).
Consider `NC1=NC(=O)N2CC12` (stereo not drawn), for which the Potency entry in [16], in experiment [17], in experiment [2], in [3], in experiment [6] and in [7] was “inactive” in each case. Also, the Potency entry in experiment [8], in experiment [9], in experiment [10], in experiment [11], in experiment [12] and in [18] was “inactive” in each case. Also, the Potency result in experiment [19], in experiment [13], in experiment [14] and in [15] was “inactive” in each case. The result in [1] and in experiment [4] was inactive.
`CN1c2ccccc2C(NCCCCCCC(=O)O)c2ccc(Cl)cc2S1(=O)=O` (stereo not drawn): the Potency entry in experiment [16], in [2], in experiment [3], in experiment [5], in experiment [6] and in experiment [11] was “inactive” in each case. Moreover, the Potency entry in [12], in experiment [18], in [19], in experiment [13] and in experiment [14] was “inactive” throughout. Further, the compound was called inactive in experiment [4]. In addition, in experiment [15], the Potency is 7.94 µM (active).
